Data as given in PubChem BioAssay (NCI).
About 83,000 compounds went through this panel and 20% of them were active in at least one assay; those are over-represented in the sample as a whole.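 Interpretation: 100, growth as untreated; towards 0, rising growth inhibition; 0, no net growth; 0 to -100, cell death. Compounds scoring below 10 were considered active.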 A number with no mark means an inactive call. Activity calls are given as the source filed them.

Key:
Experiment in all cases: NCI-60 one-dose screen, 48 h (100 = growth as untreated, 0 = no growth, -100 = all killed)
SR leukemia = settings: 10 µM
RPMI-8226 leukemia = settings: 10 µM
OVCAR-8 ovarian = settings: 10 µM
OVCAR-5 ovarian = settings: 10 µM
OVCAR-4 ovarian = settings: 10 µM
SK-OV-3 ovarian = settings: 10 µM
IGROV1 ovarian = settings: 10 µM
OVCAR-3 ovarian = settings: 10 µM
NCI/ADR-RES ovarian = settings: 10 µM
T-47D breast = settings: 10 µM
BT-549 breast = settings: 10 µM
MDA-MB-435 melanoma = settings: 10 µM
SW-620 colon = settings: 10 µM
MCF7 breast = settings: 10 µM unless noted
HCT-116 colon = settings: 10 µM
HCC-2998 colon = settings: 10 µM
KM12 colon = settings: 10 µM
HS 578T breast = settings: 10 µM

SMILES	growth (SR leukemia) [%]	growth (RPMI-8226 leukemia)	growth (OVCAR-8 ovarian) [%]	growth (OVCAR-5 ovarian) [%]	growth (OVCAR-4 ovarian) [%]	growth (SK-OV-3 ovarian) [%]	growth (IGROV1 ovarian) [%]	growth (OVCAR-3 ovarian)	growth (NCI/ADR-RES ovarian) [%]	growth (T-47D breast)	growth (BT-549 breast) [%]	growth (MDA-MB-435 melanoma)	growth (SW-620 colon) [%]	growth (MCF7 breast)	growth (HCT-116 colon) [%]	growth (HCC-2998 colon) [%]	growth (KM12 colon) [%]	growth (HS 578T breast)
O/N=C/c1ccc(O)cc1O	110	94.8%	94.1	94.7	109	103	117	112%	104	94%	103	107%	102	98.6%	114	105	99	–
CC1(C)Nc2cccc3c(N=Nc4ccc(N=Nc5ccccc5)c5ccccc45)ccc(c23)N1	107	97%	109	94.9	91.1	95.6	52.1	–	98.1	76.7%	124	109%	89.4	79.4%	70.5	93.2	106	104%
CCC/C=C(\C)C(C)(C#N)C(=O)OCC (stereo unspecified)	100	95.1%	101	110	107	111	107	124%	110	112%	116	96.3%	109	97.1%	120	118	110	–
CCCCN(CCCC)CCCO	113	158%	99.8	99.4	108	110	125	101%	105	107%	–	117%	–	96.7%	110	94.1	104	–
NC(CSC(c1ccccc1)(c1ccccc1)c1ccccc1)C(=O)O (stereo unspecified)	15.3	4.13% (active)	22.6	41.8	74.6	17	63.3	15.9%	93	15.5%	47.4	-66.6% (active)	24.8	2.58% (active)	19.9	15.9	22.5	–
O=[N+]([O-])c1cccc2nsnc12	99.8	104%	93.4	122	114	94.1	–	107%	110	103%	106	111%	104	93.5%	99.1	111	104	101%
Cc1cc(OCCO)cc(C)c1Cl	124	102%	106	115	122	117	113	118%	108	111%	–	–	107	110%	101	102	107	104%
CC1(c2ccccc2)NC(=O)NC1=O (stereo unspecified)	102	105%	103	109	115	107	105	121%	114	109%	–	113%	115	–	111	102	112	–
O=C(/C=C/C(=O)c1ccccc1)c1ccccc1	71.3	80.8%	110	115	108	115	113	102%	114	92.4%	–	100%	–	75.2%	87.6	107	111	–
Cc1ccc(N)cc1[N+](=O)[O-]	115	116%	103	116	83.3	112	110	115%	102	107%	–	119%	–	76.4%	101	92.5	105	113%
Nc1ccc(N=Nc2ccc(O)cc2)c(N)n1	80	38.1%	75	104	59.2	97.3	89.4	73.4%	64.5	82.8%	57.2	69.3%	104	93.4%	86.3	81.5	43.2	–
C=CCOC(=O)C(=O)OCC=C	82.1	103%	101	97.5	110	105	–	118%	117	93.9%	101	120%	103	101%	101	107	102	130%
COc1cc(OC)c2ccc(=O)oc2c1	125	116%	103	90.3	107	112	130	110%	105	–	111	107%	101	100%	109	94.8	98.9	97.1%
O=C(CS)Nc1ccc2ccccc2c1	94.9	44.9%	114	102	116	108	107	–	112	90.9%	118	116%	95.2	85.3%	94.6	80.5	102	–
O=[N+]([O-])c1ccc(N=Nc2ccc(O)c3ccccc23)cc1	19.4	28.5%	10.6	124	40.1	92	38.1	-0.85% (active)	28.1	9.85% (active)	–	52.7%	34	19.5%	–	–	33.1	1.22% (active)
C=CC[N+](C)(C)C	90.8	101%	106	102	109	108	99.7	118%	105	103%	–	102%	–	101%	104	103	114	95.5%
CC1(C(N)=O)CCC(C(=O)O)C1(C)C (stereo unspecified)	111	100%	105	98.2	102	94.4	–	119%	110	91.3%	99.7	97.4%	111	88.4%	99.7	99.4	111	105%
COc1nc(N)nc2c1ncn2C1OC(CO)CC1O (stereo unspecified)	115	92%	101	100	120	98.5	112	118%	107	–	94.3	105%	108	100%	98.8	105	103	117%
CN(C)CCC(=O)c1ccc(O)cc1	105	89.6%	102	115	108	110	113	97.4%	106	96.4%	–	110%	107	97.7%	106	104	99.9	112%
